Test results reported in PubChem BioAssay.
Records with an inconclusive call do not appear. Active and inactive are the calls of the source.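 How the source made its calls, unless noted: active means cell viability at or below a set limit in both duplicate runs, the limit being the all-compound median minus 4 SD (cut at about 23% in these data, passing the limit was not always enough); inconclusive means no clear call, values can overlap the other calls; inactive means the rest.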

assay: doxorubicin toxicity protection in MRP-1 cells – H69AR cells, CellTiter-Glo, duplicate, MRP-1 activator project, pilot screen (AID 807;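 active means viability increase at or above a cutoff of the median across tested compounds plus 3 SD, cut at about 8.5% in these data, passing the limit was not always enough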;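 further: compound pretreatment 18-22 h then 72 h combined with doxorubicin; 0% = doxorubicin alone and 100% = vehicle without doxorubicin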); settings: H69AR viability with doxorubicin, CellTiter-Glo luminescence; at 10 µM; hits give high values

Structure (SMILES) | viability increase
CCCOc1cccc(C(=O)Nc2cccnc2)c1 | 3.16% (inactive)
COc1ccc(-c2n[nH]c(C)c2-c2cnn(-c3ccccc3)c2)c(O)c1 | -2.75% (inactive)
COc1ccc(OC)c(NC(=O)C2CCC(CNc3c(N4CCC(C)CC4)c(=O)c3=O)CC2)c1 (centres undefined) | -4.93% (inactive)
COC(=O)c1c(NC(=O)C2CC2)sc2c1CCCC2 | -4.82% (inactive)
CC(C)Oc1ccc(NC(=O)Oc2ccccc2)cc1 | -0.53% (inactive)
COCCNc1oc(-c2ccccc2Cl)nc1C#N | -0.81% (inactive)
O=c1c2ccccc2nc(N2CCN(c3ccccc3)CC2)n1Cc1ccccc1 | -6.05% (inactive)
CCC(Sc1nc2c(cnn2-c2ccccc2)c(=O)[nH]1)C(=O)OC (centres undefined) | -1.58% (inactive)
Cn1c(-n2c(CCCN3C(=O)c4ccccc4C3=O)nc3ccccc3c2=O)nc2ccccc21 | -3.91% (inactive)
CCOC(=O)C1Cn2c(nc3c(c2=O)C2(CCCC2)Cc2ccccc2-3)S1 (centres undefined) | -3.9% (inactive)
COC(=O)c1ccc(CSc2ccc3nnc(-c4cccc(F)c4)n3n2)o1 | -3.24% (inactive)
CCOc1ccccc1C(=O)Nc1ccc2nc(N3CCN(c4ncccn4)CC3)cc(C)c2c1 | -7.45% (inactive)
O=C(O)CC1C(=O)NCCN1C/C=C/c1ccccc1 (centres undefined) | -2.39% (inactive)
CCN1CCN(CC(=O)Nc2cccc(C)c2)C(=O)C1=O | -1.01% (inactive)
CCCCOc1ccccc1C1NC(=O)NC(C)=C1C(=O)OCCOC (centres undefined) | -2.89% (inactive)
Brc1ccc(-c2nnc3ccc(N4CCN(c5ccccc5)CC4)nn23)cc1 | -5.11% (inactive)

Structure (SMILES) | viability increase
CN1CSC2=C(C#N)C(c3cccc(OCc4ccccc4)c3)CC(=O)N2C1 (centres undefined) | -4.67% (inactive)
COc1ccccc1-n1c(CNC(=O)c2ccccc2)nnc1SCC(=O)Nc1nnc(C)s1 | -0.83% (inactive)
Cn1cccc1Cc1nnc(SCC(=O)Nc2ccc3c(c2)OCCO3)n1CCc1ccccc1 | -1.87% (inactive)
CN(Cc1ccccc1)c1oc(COc2ccccc2F)nc1C#N | 2.94% (inactive)
CCOC(=O)c1cc2c(=O)n3ccccc3nc2n(Cc2ccco2)c1=NC(=O)c1cccnc1 | 3.61% (inactive)
CCOC(=O)c1[nH]c(C)c(C(=O)N2CCOCC2)c1C | -0.92% (inactive)
CCCOC(=O)c1ccc(NC(=O)CCC(=O)OCC)cc1 | -0.37% (inactive)
COC(=O)CSc1nc2ccc(NC(=O)CSc3nnnn3Cc3ccccc3)cc2s1 | 1.67% (inactive)
Cc1ccc(C)c(C(=O)Nc2c(C(N)=O)oc3ccccc23)c1 | -3% (inactive)
C(#Cc1ccccc1)CN1CCN(c2ccccn2)CC1 | -1.2% (inactive)
COc1cc(OC)c(NC(=O)CS(=O)(=O)Cc2nc(-c3ccc(C)cc3)oc2C)cc1Cl | -1.21% (inactive)
COc1cccc(CSc2nc3sc(C)c(C)c3c(=O)n2Cc2ccco2)c1 | 0.35% (inactive)
Cc1noc(/C=C/NCc2cccnc2)c1S(=O)(=O)N(C)CC(=O)N1CCc2ccccc21 | -3.19% (inactive)
O=C(CCS(=O)(=O)c1cccc2nonc12)N1CC(=O)N(CCc2ccccc2)C(=O)C1 | -3.51% (inactive)
COc1ccc(-c2noc(-c3cc(C)cc(C)c3)n2)cc1OC | 4.05% (inactive)
Cc1ccc(-c2nn(-c3ccccc3)cc2C2SCC(=O)N2Cc2ccccc2)o1 (centres undefined) | -0.06% (inactive)

assay: viability of HCT116 without oncogenic beta-catenin – human colon tumor cells, pilot screen (AID 823); settings: HCT116 beta-catenin knockout viability, CellTiter-Glo, 60 h; at 10 µM; hits give low values;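 further: 0% = wells killed by 20 µM Hyamine and 100% = untreated DMSO cell wells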

Structure (SMILES) | viability
CCCOc1cccc(C(=O)Nc2cccnc2)c1 | 92.6% (inactive)
COc1ccc(-c2n[nH]c(C)c2-c2cnn(-c3ccccc3)c2)c(O)c1 | 85.2% (inactive)
COc1ccc(OC)c(NC(=O)C2CCC(CNc3c(N4CCC(C)CC4)c(=O)c3=O)CC2)c1 (centres undefined) | 70.8% (inactive)
COC(=O)c1c(NC(=O)C2CC2)sc2c1CCCC2 | 95.1% (inactive)
CC(C)Oc1ccc(NC(=O)Oc2ccccc2)cc1 | 97.4% (inactive)
COCCNc1oc(-c2ccccc2Cl)nc1C#N | 111% (inactive)
O=c1c2ccccc2nc(N2CCN(c3ccccc3)CC2)n1Cc1ccccc1 | 66.3% (inactive)
CCC(Sc1nc2c(cnn2-c2ccccc2)c(=O)[nH]1)C(=O)OC (centres undefined) | 91.8% (inactive)
Cn1c(-n2c(CCCN3C(=O)c4ccccc4C3=O)nc3ccccc3c2=O)nc2ccccc21 | 84.5% (inactive)
CCOC(=O)C1Cn2c(nc3c(c2=O)C2(CCCC2)Cc2ccccc2-3)S1 (centres undefined) | 84.2% (inactive)
COC(=O)c1ccc(CSc2ccc3nnc(-c4cccc(F)c4)n3n2)o1 | 87.9% (inactive)
CCOc1ccccc1C(=O)Nc1ccc2nc(N3CCN(c4ncccn4)CC3)cc(C)c2c1 | 4.33% (active)
O=C(O)CC1C(=O)NCCN1C/C=C/c1ccccc1 (centres undefined) | 105% (inactive)
CCN1CCN(CC(=O)Nc2cccc(C)c2)C(=O)C1=O | 99.6% (inactive)
CCCCOc1ccccc1C1NC(=O)NC(C)=C1C(=O)OCCOC (centres undefined) | 92.9% (inactive)
Brc1ccc(-c2nnc3ccc(N4CCN(c5ccccc5)CC4)nn23)cc1 | 82.8% (inactive)

Structure (SMILES) | viability
CN1CSC2=C(C#N)C(c3cccc(OCc4ccccc4)c3)CC(=O)N2C1 (centres undefined) | 85.7% (inactive)
COc1ccccc1-n1c(CNC(=O)c2ccccc2)nnc1SCC(=O)Nc1nnc(C)s1 | 103% (inactive)
Cn1cccc1Cc1nnc(SCC(=O)Nc2ccc3c(c2)OCCO3)n1CCc1ccccc1 | 90.2% (inactive)
CN(Cc1ccccc1)c1oc(COc2ccccc2F)nc1C#N | 80.2% (inactive)
CCOC(=O)c1cc2c(=O)n3ccccc3nc2n(Cc2ccco2)c1=NC(=O)c1cccnc1 | 99.5% (inactive)
CCOC(=O)c1[nH]c(C)c(C(=O)N2CCOCC2)c1C | 109% (inactive)
CCCOC(=O)c1ccc(NC(=O)CCC(=O)OCC)cc1 | 98.8% (inactive)
COC(=O)CSc1nc2ccc(NC(=O)CSc3nnnn3Cc3ccccc3)cc2s1 | 87.2% (inactive)
Cc1ccc(C)c(C(=O)Nc2c(C(N)=O)oc3ccccc23)c1 | 94.2% (inactive)
C(#Cc1ccccc1)CN1CCN(c2ccccn2)CC1 | 98.3% (inactive)
COc1cc(OC)c(NC(=O)CS(=O)(=O)Cc2nc(-c3ccc(C)cc3)oc2C)cc1Cl | 85.5% (inactive)
COc1cccc(CSc2nc3sc(C)c(C)c3c(=O)n2Cc2ccco2)c1 | 95.7% (inactive)
Cc1noc(/C=C/NCc2cccnc2)c1S(=O)(=O)N(C)CC(=O)N1CCc2ccccc21 | 91.2% (inactive)
O=C(CCS(=O)(=O)c1cccc2nonc12)N1CC(=O)N(CCc2ccccc2)C(=O)C1 | 95.4% (inactive)
COc1ccc(-c2noc(-c3cc(C)cc(C)c3)n2)cc1OC | 100% (inactive)
Cc1ccc(-c2nn(-c3ccccc3)cc2C2SCC(=O)N2Cc2ccccc2)o1 (centres undefined) | 74.2% (inactive)
